Each sequence was assayed against MAGOHB (assay: pooled miR-30 sensor sort-seq; sequence = guide strand). Conditions: shRNA.
With TTCCATTACACTCTTGTGCACA the sensor-assay potency score (higher = more potent) was -0.478.
Work on TTTCTGATCATCACATCATTTT yielded a sensor-assay potency score (higher = more potent) of -1.65.
Sequence TCTTCTTTTGTAATTTCACTGT has a sensor-assay potency score (higher = more potent) of -0.146.

What follows are sequences tested against MAGOH in the same assay as above. Conditions: shRNA.
Sequence TTCTTGTAATTGCTGTTGTTGG has a sensor-assay potency score (higher = more potent) of -1.26.
TAATAAAATACTCGTAAGCCTT was tested, and the sensor-assay potency score (higher = more potent) was -0.986.
TATCTTAACTTCCCGTCCGGTC gave a sensor-assay potency score (higher = more potent) of -1.04.
TCAAACTCCAGGAACTCGTGGC showed a sensor-assay potency score (higher = more potent) of 0.562.
TTTTCTGATCATGACATCATTC was tested, and the sensor-assay potency score (higher = more potent) was -1.16.
TCTGATCATGACATCATTCTTG showed a sensor-assay potency score (higher = more potent) of 0.0716.
TTGGCATATCTTAACTTCCCGT showed a sensor-assay potency score (higher = more potent) of -0.899.
For TTAACTTCCCGTCCGGTCGAAA, the sensor-assay potency score (higher = more potent) was -1.06.
TAAGCCTTCTGGATCCTTGGAT gave a sensor-assay potency score (higher = more potent) of 0.401.
For ATATCTTAACTTCCCGTCCGGT, the sensor-assay potency score (higher = more potent) was -0.615.
TTGATTGACATCAATAAGGGAA gave a sensor-assay potency score (higher = more potent) of 0.101.
TCCAATAAGACTGAAGACCAAA was tested, and the sensor-assay potency score (higher = more potent) was -1.96.

The sequences below were run against MALL in the same assay as above. Conditions: shRNA.
TAAGACAACAGGAACATCAAGG was tested, and the sensor-assay potency score (higher = more potent) was -0.729.
For TAAATGTCCAAACAAAGTGTGG, the sensor-assay potency score (higher = more potent) was -1.11.
TACAGGATGCCAGTGGTCCCGT gave a sensor-assay potency score (higher = more potent) of -0.996.
AATTAATGTAGTAAATTCTTGG showed a sensor-assay potency score (higher = more potent) of -0.359.
TCTTTTGTAAAATCCAAACAAG was tested, and the sensor-assay potency score (higher = more potent) was -1.37.
TTAATGTAGTAAATTCTTGGGT was tested, and the sensor-assay potency score (higher = more potent) was -0.194.
In the case of AAACAAGTAAGACAACAGGAAC, the sensor-assay potency score (higher = more potent) is reported as -1.63.
Sequence TTGTAAAATCCAAACAAGTAAG has a sensor-assay potency score (higher = more potent) of -1.62.
For TTCTCAGAAACAATCGTGGCAT, the sensor-assay potency score (higher = more potent) was 0.00713.
Work on AGTTTCTCAGAAACAATCGTGG yielded a sensor-assay potency score (higher = more potent) of -1.29.
TTTCTCAGAAACAATCGTGGCA gave a sensor-assay potency score (higher = more potent) of 0.81.
TAATGTAGTAAATTCTTGGGTC showed a sensor-assay potency score (higher = more potent) of 0.801.

What follows are sequences tested against MAMSTR in the same assay as above. Conditions: shRNA.
For TTCCTGCAGCTCCTCCTCCAGA, the sensor-assay potency score (higher = more potent) was -1.58.
In the case of TCTGAAGTTCCAACTTGTGTGG, the sensor-assay potency score (higher = more potent) is reported as -0.0798.
Sequence TTGACCGAGCCCTGACGCCGGG has a sensor-assay potency score (higher = more potent) of -1.2.
TGCTGGAGTCAGATAAGTCAGC showed a sensor-assay potency score (higher = more potent) of -1.36.
For TAGACTTGGTCCCCGACACTGG, the sensor-assay potency score (higher = more potent) was -0.651.
TCGGCTTGGGGGTCTGCCCTGG was tested, and the sensor-assay potency score (higher = more potent) was -0.566.
Sequence TCCAGAGTCAGAGCCGCTGAGC has a sensor-assay potency score (higher = more potent) of -2.
TGAAGTTCCAACTTGTGTGGGG gave a sensor-assay potency score (higher = more potent) of 0.878.
Work on TTAGGAAGCAACTGCGCCCTCC yielded a sensor-assay potency score (higher = more potent) of -0.483.
TTGTCTCCGATCCTGTGTCTGC was tested, and the sensor-assay potency score (higher = more potent) was -0.79.
TGGAGTCAGATAAGTCAGCGGA showed a sensor-assay potency score (higher = more potent) of -0.63.
TGCTGCGCTGGGCTTGACCGAG was tested, and the sensor-assay potency score (higher = more potent) was -1.43.

Reference: the OligoGym collection
